# Source: PubChem BioAssay (University of Kansas High Throughput Screening Laboratory)
# mHTT-CaM PPI inh – mHTT-calmodulin interaction abrogation. inhibition, % at 15 µM. 190,000 tested, 3.6% active. AID 1671202. AlphaScreen His-mHTT/GST-CaM binding, luminescence. P42858;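 further: 0% = both proteins with DMSO and 100% = one protein alone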
# Pf apPOL inh – Pf-apPOL DNA polymerase inhibition | Recombinant Pf-apPOL, molecular beacon fluorescence, 1.5 h | inhibition, % at 10 µM | 210,000 tested, 0.25% active
# * = called active by the depositor; / = no result shown; ! = repeats disagree. Many of the other results were omitted from the sample, so hits are more common in it than they were. No stated cut-off is given here; in the data, active means inhibition above about 50%; inactive means the rest.
SMILES,mHTT-CaM PPI inh,Pf apPOL inh
CC1CCc2cc(F)cc3c(O)c(C(=O)NCCCN(C)C)c(=O)n1c23 (stereo not given),99.0*,-66.3
COCCN1COc2ccc3c(=O)c(Oc4cccc(OC)c4)c(C(F)(F)F)oc3c2C1,3.8,2.9
CCn1c(SCc2cc(=O)n3cc(Br)ccc3n2)nc2ccsc2c1=O,12.0,-3.9
Cc1cc(NS(=O)(=O)c2ccc(NC(=O)c3cc4ccccc4c(=O)o3)cc2)nc(C)n1,-3.0,2.7
Brc1cccc(C2=Nn3c(nnc3-c3ccccn3)SC2)c1,54.4*,/
O=C(NCCN1CCCCC1)C1Cc2cc(C(F)(F)F)ccc2N2CCOCC12 (stereo not given),30.8,-4.0
O=C(CN1CCN(c2ccc(F)cc2)CC1)Nc1ccc(Cl)c(Cl)c1,58.3*,4.5
O=C(c1ccncc1)N1CCc2nc(-c3ccc(Cl)cc3)ncc2C1,-10.6,5.8
CCOC(=O)c1cc(-c2ccnn2S(=O)(=O)c2cccc(C(F)(F)F)c2)on1,/,81.9*
Cc1ccc(N2NC(=O)/C(=C\c3ccc(O)c([N+](=O)[O-])c3)C2=O)cc1Cl,33.0,6.2
Clc1cc(Cl)cc(Nc2nc(-c3ccccc3)cs2)c1,96.4*,-5.0
Cc1nn2c(CNC(=O)C3CCC3)c(C)nc2s1,-4.6,0.6
CCC(C)NC(=O)CSc1nc2ccsc2c(=O)n1-c1ccc(Br)cc1 (stereo not given),3.0,-3.2
COc1ccccc1NCC(O)Cn1c(C)c(C)c2ccccc21 (stereo not given),59.0*,-2.4
CCOc1ccc(-c2nnc(Nc3ccc(OC)c(C(N)=O)c3)c3ccccc23)cc1,65.0*,-2.4
CCCCCCCCN1[C@@H](CC(C)=O)c2ccccc2S1(=O)=O,15.1,-1.8
Cc1nc(-c2cccnc2)sc1CCNS(=O)(=O)c1ccc(F)c(C(F)(F)F)c1,2.9,0.9
COc1cccc2cc(-c3nc4ccccc4[nH]3)c(=N)oc12,12.0,74.6*
CCC(C)c1ccc(OCC(=O)Nc2cccc(C(=O)O)c2)cc1 (stereo not given),4.6,-4.7
Cn1c(Br)nc([N+](=O)[O-])c1Br,2.9,/
O=C(O)CCCC(=O)Nc1nc2nccc(-c3ccccc3)n2n1,82.0*,-2.5
Cc1ccc(OCC(=O)Nc2ccc(N3CCCC3)cc2)cc1C,99.1*,4.3
COc1ccccc1Nc1nc(-c2c(C)nc3sccn23)cs1,80.0*,-3.7
Cc1cc(S(=O)(=O)N2CCC(C(N)=O)CC2)ccc1F,-15.3,1.3
Cc1ccc(N(C)S(=O)(=O)c2ccc3[nH]cc(C(=O)NC(C)C)c(=O)c3c2)cc1C,35.0,-9.5
SMILES,mHTT-CaM PPI inh,Pf apPOL inh
Cc1cccc(NC(=O)CC(NCC2CCCO2)C(=O)O)c1 (stereo not given),-15.0,-2.8
CCOc1cc(C(=O)Nc2ccc3cn[nH]c3c2)cc(OCC)c1OCC,11.5,-5.6
CC1CCN(S(=O)(=O)c2ccc3[nH]c(=O)cc(C(=O)NCc4ccccn4)c3c2)CC1,-12.0,-6.0
COc1ccc(N2CCN(C(=O)C3(c4ccc(NC(=O)C5CC5)cc4)CCC3)CC2)cc1,5.4,2.8
Cn1c(=O)n(C)c2cc(/C=C(\C#N)c3nc4ncc(Br)cc4[nH]3)ccc21,10.0,6.2
O=C(c1cccc2c1NC(c1ccc(Cl)cc1Cl)C1CC=CC21)N1CCCC1 (stereo not given),-4.0,-3.6
Cc1cc(C)c(S(=O)(=O)N=C2C=C(Br)C(=O)c3ccccc32)cc1C,41.0,2.5
CCc1nnc(NC(=O)c2ccc(S(=O)(=O)N(C)C)cc2)o1,24.0,-3.9
Cn1nccc1-c1cccc(-c2noc(-c3ccc(Cl)cc3)n2)c1,0.0,-1.6
CN(CCNC(=O)CN1C(=O)/C(=C/c2ccccc2F)Sc2ccccc21)Cc1ccccc1,92.0*,-1.1
CN1CCN(Cc2c(O)ccc3c2OC(=Cc2cc4ccccc4o2)C3=O)CC1,16.9,-1.4
CCOc1ccccc1NC(=O)N1CCCC(C)(C(=O)NCc2ccc(F)cc2)C1 (stereo not given),10.8,-4.7
O=C(O)c1cccc(N2C(=O)/C(=C/c3ccc([N+](=O)[O-])cc3)C=C2c2ccccc2)c1,18.0,2.7
Cc1ncc(CO)c2cc(C(=O)Nc3cccc(C(F)(F)F)c3)c(=Nc3ccc(C#N)cc3)oc12,4.0,-6.0
COc1ccc(-c2nnc(-c3ccc(OC)cc3)nn2)cc1,1.0,-1.8
COc1cc(OC)c2c(-c3cccc(-c4cccc(C)c4)c3)cc(=O)oc2c1,-5.9,-7.5
Cn1c(C(=O)Nc2ccc3c(c2)OCO3)cc2c1CCN(Cc1cccc(F)c1)C2,52.5*,-0.3
CC(=O)c1ccc(NC(=O)c2cccc(S(=O)(=O)N3CCCCC3)c2)cc1,-1.8,-5.7
CNC(=O)COc1ccc(Nc2nnc(-c3ccc(O)cc3)c3ccccc23)cc1,12.0,-71.1
O=C1NC(=O)/C(=C/c2ccc(-c3ccc(Cl)c(C(=O)O)c3)o2)S1,18.0,-6.5
CNC(=O)c1nc2cc(C)c(C)cc2n(C)c1=O,9.4,-0.8
N#Cc1cc(Cc2ccc(N)c(C#N)c2)ccc1N,2.4,-38.5
CCOc1ccc2c(C)nc(N=C(N)NC(=O)CC)nc2c1,-5.0,-1.3
Cc1[nH]nc(SCC(=O)Nc2cc(Br)ccc2O)c1[N+](=O)[O-],52.0*,0.7
CC(C)(C)c1ccc(O)c(N=C/C=C/c2ccc([N+](=O)[O-])cc2)c1,31.0,-4.7
SMILES,mHTT-CaM PPI inh,Pf apPOL inh
CC1=N/C(=C\c2ccc([N+](=O)[O-])cc2)C(=O)N1c1cc(Cl)ccc1Cl,52.0*,-1.3
Cc1ccsc1C(=O)Nc1cccn2c(C)nnc12,-1.3,1.9
CCc1ccccc1NC(=O)c1cccc(OCc2ccccc2)c1,-5.2,-3.1
COc1ccc(OC)c(/C=C2\C=C(c3ccc(OC)cc3OC)OC2=O)c1,-14.0,4.6
Cc1cc(/C=C2\C(=O)NC(=O)N(c3ccccc3)C2=O)c(C)n1-c1cccc([N+](=O)[O-])c1,59.0*,2.9
CC1=CC(=NS(=O)(=O)c2ccc([N+](=O)[O-])cc2)C=C(C)C1=O,67.0*,1.2
COc1ccc(OC)c(NC(=O)c2c(NC(=O)CNCc3ccccc3)sc3c2CCC3)c1,-2.7,-1.1
CCCCC(=O)NC(c1cccs1)c1cc(Cl)c2cccnc2c1O (stereo not given),28.0,-3.7
Cc1cccc(C)c1NC(=O)CN1CCC2(CC1)N=C(c1ccccc1)C(=O)N2,22.7,1.5
COc1ccc(CNC(=O)c2cc3c(n2C)CCN(Cc2ccc(F)cc2)C3)cc1OC,75.6*,-5.3
COc1ccc(C2SCC3C(=O)N(c4ccccc4)C(=S)N32)cc1O (stereo not given),100.2*,-4.6
CN1CCCN(Cc2ccccc2[N+](=O)[O-])CC1,-11.1,-5.5
COc1ccc(NC(=O)CN2C(=O)C3CCCCN3C(=O)c3ccccc32)c(C)c1 (stereo not given),-1.5,-3.0
CCOc1ccc(C(=O)Nc2ccc(-n3nncc3-c3ccccc3)cc2)cc1OCC,20.0,-2.6
COc1ccc(-c2nc3cccnc3n2C2CCN(C(=O)c3ccc(C)s3)C2)cc1 (stereo not given),65.0*,-5.6
Cc1ccc(-n2nc3c(c2NC(=O)c2ccccc2C)CSC3)cc1,26.0,-9.5
COc1ccc(C(=O)N2CCC3(CC2)NC(=O)c2ccc(Cl)cc2N3)c(C)c1,-5.3,-1.6
Fc1cc(F)cc(CN2CCc3nc(Nc4ccc5c(c4)OCO5)ncc3C2)c1,73.0*,-0.7
COc1cc(OC)cc(C(=O)N2CCc3c(c(C(=O)NCc4ccccc4)nn3C)C2)c1,74.8*,-3.2
